Screening results: PubChem, several laboratories
PHOSPHO1 block: blocks human PHOSPHO1 phosphatase activity; Q8TCT1; recombinant PHOSPHO1, absorbance phosphatase assay; inhibition, % at 13.3 µM; 1.1% of 290,000 active; AID 1565; in the data active means inhibition above about 60%
Target sequence (Q8TCT1 whole entry, looked up): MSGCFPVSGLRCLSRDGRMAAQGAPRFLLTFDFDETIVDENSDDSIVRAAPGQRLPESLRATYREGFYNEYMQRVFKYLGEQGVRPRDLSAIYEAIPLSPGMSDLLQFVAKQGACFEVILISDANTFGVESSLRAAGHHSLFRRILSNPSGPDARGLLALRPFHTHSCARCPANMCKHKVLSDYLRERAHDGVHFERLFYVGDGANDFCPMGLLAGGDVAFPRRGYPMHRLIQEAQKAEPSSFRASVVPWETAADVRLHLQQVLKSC
PfGluPho inh: PfG6PD (Plasmodium falciparum) enzyme inhibition; PfGluPho enzyme, NADPH resazurin-diaphorase fluorescence; inhibition, % at 20 µM; 0.78% of 350,000 active; AID 504690;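 active means inhibition reaching at least a set limit at 20 µM in the primary screen, cut at about 59% in these data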
H9c2 protect: myocardial damage modulation in H9c2 cells | H9c2 cardiomyocytes, H2O2 injury protection, ATPLite, 2 h | protection from H2O2 cell death, % at 20 µM | 0.63% of 360,000 active | AID 588492;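 active means compounds giving at least 50% protection of heart cells from peroxide-induced death in the single-dose screen, raw or plate-pattern-corrected value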
M18AAP inhibitor: PfM18AAP enzyme inhibition; 1.2% of 290,000 active; recombinant PfM18AAP, H-Glu-NHMec fluorogenic cleavage; AID 1822; inhibition, % at 7.35 µM;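 active means inhibition above the campaign mean inhibition over all tested compounds plus 3 SD, cut at about 28% in these data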
ALR inh: human ALR oxidase inhibition via reduced H2O2; 3.8% of 290,000 active; inhibition, % (test concentration not listed); purified ALR, DTT oxidation, H2O2 HRP-luminol luminescence;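 active means mean replicate inhibition above about 79%, with every replicate also reaching it, limit read from the data; inconclusive means only one of the two criteria met; inactive means mean below limit and not every replicate reaching it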
Target sequence (P55789 whole entry, looked up): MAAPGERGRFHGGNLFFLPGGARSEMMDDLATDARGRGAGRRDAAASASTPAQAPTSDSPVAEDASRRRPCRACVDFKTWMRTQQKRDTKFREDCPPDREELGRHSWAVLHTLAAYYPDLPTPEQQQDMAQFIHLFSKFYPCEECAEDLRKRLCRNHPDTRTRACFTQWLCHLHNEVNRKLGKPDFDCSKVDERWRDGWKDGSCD
Of the large screens only hits and unclear results are named; the others gave an inactive call. The list is not random: actives were taken first. Their share in the collection is about 5.6%.

CCC(C)Nc1ncnc2c1cnn2Cc1ccc(Cl)cc1 (stereo not given)	H9c2 protect 89
O=C(NNC(=S)Nc1ccccc1)C1CC1	none
CCN1CCSc2ccc(C(=O)NCc3cccc(F)c3)cc21	ALR inh 99
Oc1ccc2ccccc2c1CN1CCOCC1	PHOSPHO1 block 74 (no result: ALR inh)
COc1cc(-c2cc(NC=O)c3ncc(-c4cccc(C(F)(F)F)c4)n3c2)cc(OC)c1OC	H9c2 protect 59 (no result: PHOSPHO1 block, PfGluPho inh, M18AAP inhibitor, ALR inh)
COc1cc(NS(=O)(=O)c2ccc(NC(=O)CSC3=NCCS3)cc2)nc(OC)n1	PHOSPHO1 block 76.4, ALR inh 98.9 (no result: PfGluPho inh, H9c2 protect)
O=[N+]([O-])c1cc2ncccc2c2ncccc12	none (no result: PHOSPHO1 block, M18AAP inhibitor, ALR inh)
Cc1ccc(/C=C2\SC(=S)N(CC3CCCO3)C2=O)o1 (stereo not given)	PHOSPHO1 block 76.8
CC(=O)Nc1ccc(S(=O)(=O)N(Cc2cccnc2)Cc2cc3ccccc3[nH]c2=O)cc1	H9c2 protect 64
Oc1ccc(/C=N/Nc2ccnc3cc(Cl)ccc23)cc1O	M18AAP inhibitor 29
O=C1c2cccc3cccc(c23)C(=O)N1c1nccs1	none
COc1cc(C(=O)NCc2nnc(SCC(=O)Nc3cc(C)cc(C)c3)o2)cc(OC)c1OC	ALR inh 97
CCN(CC)CCNC(=O)CCc1n[nH]c(=O)c2ccccc12	H9c2 protect 81
COC(=O)[C@H](CCSC)NC(=O)Cn1cnc(C(=O)Nc2ccc(C)c(C)c2)n1	none (no result: PHOSPHO1 block, M18AAP inhibitor, ALR inh)
CCOC(=O)c1[nH]c2cc(OC)c(OC)cc2c1NC(=O)CCN1CCSCC1	none (no result: ALR inh)
O=C1NC(=O)C2(COC(c3cccc([N+](=O)[O-])c3)OC2)S1 (stereo not given)	none
COc1cc(OC)c2ccc(=O)oc2c1C(CC(=O)N1CCN(c2ccccc2)CC1)c1ccc2c(c1)OCO2 (stereo not given)	H9c2 protect 69.5 (no result: M18AAP inhibitor)
CC1=NN(c2ccc(C(=O)O)c(N)c2)C(=O)C1	PHOSPHO1 block 63
O=C(c1ccc(NS(=O)(=O)c2cccc3cccnc23)cc1)N1CCCCC1	none
COCCSc1ccccc1C(=O)Nc1ccc([N+](=O)[O-])cc1OC	PHOSPHO1 block 64
C=CC(=O)Nc1cccc(N(C)c2ccnc(Nc3ccc(N4CCN(C)CC4)cc3)n2)c1	PfGluPho inh 66 (no result: PHOSPHO1 block, M18AAP inhibitor, ALR inh)
CC(C)NC(=O)c1cc2ccccc2o1	none
COc1cccc(C(CCc2cc(OC)c(OC)c(OC)c2)NC(C)=O)c1 (stereo not given)	none (no result: PHOSPHO1 block, M18AAP inhibitor, ALR inh)
COC(=O)c1ccc(C(=O)OCCCc2nc3ccc(N)cc3[nH]2)cc1	ALR inh 90
Nc1cc(Cl)cc2c1-c1ccc(Cl)cc1C2	none (no result: PHOSPHO1 block, M18AAP inhibitor, ALR inh)
O=C(Nc1ccc2snnc2c1)N1CCOCC1	ALR inh 77
O=C(c1cccc(-c2ccc(O)cc2)c1)N1CCN(c2ccc(F)cc2)CC1	none
CCOC(=O)[C@H]1[C@H]2COc3ccc(Br)cc3[C@H]2N2C(=O)CNC(=O)[C@@]12C	none (no result: PHOSPHO1 block, M18AAP inhibitor)
COCC(C)NC(=O)c1cc(-c2ccc(O)cc2)on1 (stereo not given)	ALR inh 99
O=C1/C(=C\c2ccc(-c3ccccc3Cl)o2)SC(=S)N1CC1CCCO1 (stereo not given)	PHOSPHO1 block 81.3
COc1ccc(C2/C(=C(/O)c3ccc4c(c3)CC(C)O4)C(=O)C(=O)N2CCCN2CCOCC2)cc1 (stereo not given)	none
O=C1/C(=C/c2cccnc2)SC(=S)N1CC1CCCO1 (stereo not given)	none
COC(=O)Cn1c(=NC(=O)c2nc3ccccc3s2)sc2cc(S(N)(=O)=O)ccc21	none
COc1ccccc1C(O)(C(=O)NNc1ccccc1C)c1ccccc1OC	none
N#Cc1c(NC(=O)c2ccccc2)sc2c1CCCCC2	none
O=C(Nc1cccn(Cc2cccc(F)c2)c1=O)NC1CCCCC1	none (no result: ALR inh)
CCOC(=O)c1c(-c2ccc(C)s2)csc1N	none
O=C1CN(N=Cc2ccco2)C(=O)N1	none (no result: PHOSPHO1 block, M18AAP inhibitor, ALR inh)
Cc1cccc(C(C(=O)NC2CCCCC2)N(Cc2cccnc2)C(=O)c2csnn2)c1 (stereo not given)	none
CNC(=S)NNC(=O)COc1ccc(C)c(C)c1	ALR inh 90
Cc1cc(Br)ccc1NC(=O)CN1C(=O)C2CC=CCC2C1=O (stereo not given)	none (no result: PHOSPHO1 block, M18AAP inhibitor, ALR inh)
COc1ccccc1N/N=C(\C#N)C(=N)N1CCOCC1	ALR inh 82.4
C/C(=N\NC(=O)c1cc(C2CC2)nc2ccccc12)c1ccc(O)cc1O	H9c2 protect 51
Cc1cccc(NC(=S)NNC(=O)c2ccccc2OC(F)F)c1	PHOSPHO1 block 72, ALR inh inconclusive
CCN(CC)S(=O)(=O)c1cc(NC(=O)CSc2nc3c(cc2C#N)C(=O)CC(C)(C)C3)ccc1C	ALR inh 99
O=C(CSc1ncccn1)Nc1ccc(S(=O)(=O)N2CCCCC2)cc1	none
Cc1ccc(C(=O)Nc2ccc(S(=O)(=O)N3CCOCC3)cc2)cc1Br	none (no result: PHOSPHO1 block, M18AAP inhibitor)
Cc1ccc(C(=O)N2CCN=C2SCc2ccc([N+](=O)[O-])cc2)cc1C	ALR inh 99
O=C(NNS(=O)(=O)c1ccc(F)cc1)c1ccccc1	none
O=C(C1CC=CCC1)N1CCN(S(=O)(=O)c2ccc(F)cc2)CC1 (stereo not given)	none (no result: PHOSPHO1 block, M18AAP inhibitor, ALR inh)
CC(=O)Oc1ccc(NC(=O)Cc2ccccc2)cc1	none
Cc1ccc(S(=O)(=O)Nc2cc(C(C)C)c(O)cc2C)cc1	ALR inh 97
O=C(NNC(=S)Nc1ccccc1Cl)c1ccccc1Cl	ALR inh 89.5
COc1ccc(Cc2c(-c3ccccc3)nc3c(C)cc(Br)cn23)c(C)c1	none (no result: PHOSPHO1 block, PfGluPho inh, M18AAP inhibitor, ALR inh)
Cn1c(SCC(=O)Nc2ccc3nc(SCC(=O)N4CCCC4)sc3c2)nnc1-c1ccc(N)cc1	PHOSPHO1 block 67.3 (no result: ALR inh)
Cc1csc(=Nc2ccccc2)n1C	ALR inh 99
CC(=O)NC(c1ccc(F)c(F)c1)c1nc(-c2ccc(C)c(C)c2)cs1 (stereo not given)	none (no result: PHOSPHO1 block, PfGluPho inh, M18AAP inhibitor, ALR inh)
CCCCCC/C(C)=C1/SC(=S)NC1=O	none
COC(=O)[C@]1(C)N[C@H](CN(C)C(=O)Nc2ccc(C(F)(F)F)cc2)[C@@H]2C(=O)N(C)C(=O)[C@@H]21	none (no result: PHOSPHO1 block, M18AAP inhibitor)
CCN1CCN(C(c2ccccc2)c2nnnn2Cc2ccc3c(c2)OCO3)CC1 (stereo not given)	PHOSPHO1 block 61
O=C(Cc1ccccc1)NN1C(=O)/C(=C/c2ccccc2C(=O)O)SC1=S	none
CC(C)(O)C#Cc1ccc([C@@H]2C[C@H]3CN(c4ccccc4)C(=O)[C@]34CCCN24)s1	ALR inh 92
CC1CN(c2ccccn2)C(C)CN1C(=S)Nc1ccccc1 (stereo not given)	none (no result: PHOSPHO1 block, M18AAP inhibitor, ALR inh)
Cc1cccc(C)c1NC(=O)CCCSc1nnc(-c2ccc(F)cc2)n1-c1ccccc1	ALR inh 96
CCn1c2ccccc2c2nc3cc(OC)c(OC)cc3nc21	H9c2 protect 51
Cc1ccc(-n2c(COc3ccccc3)nnc2SCC(=O)O)cc1	none (no result: PHOSPHO1 block, M18AAP inhibitor, ALR inh)
Cc1cccc(SC2CCN(Cc3nc(CC4CC4)no3)CC2)c1	none
CC1(C)CC(=O)C(C=Nc2cc(C(=O)c3ccccc3)ccc2N)=C(O)C1	none
CC(C)[C@@H](CSc1ccccc1)N1CCN(Cc2ccccc2)CCC1=O	none (no result: ALR inh)
CC(C)CN(C(=O)COC(=O)c1cccn1C)c1c(N)n(Cc2ccccc2)c(=O)[nH]c1=O	none
CCc1nnc(SCc2ccc(C(=O)OC)o2)n1N	ALR inh 97.4
